Screening data: PubChem, several laboratories
Shown are actives, neighbours in structure and some others; about 4% of the full set was active somewhere.
Mdm2-MdmX inh: inhibitors of human Mdm2/MdmX interaction. SaOS-2 split-luciferase Mdm2/MdmX complementation, luminescence. O15151+Q00987. inhibition, % at 8 µM. 3% of 330,000 active. AID 485346;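 active means inhibition of at least 50% at 8 µM in the primary screen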
Target sequence (O15151 whole entry, looked up): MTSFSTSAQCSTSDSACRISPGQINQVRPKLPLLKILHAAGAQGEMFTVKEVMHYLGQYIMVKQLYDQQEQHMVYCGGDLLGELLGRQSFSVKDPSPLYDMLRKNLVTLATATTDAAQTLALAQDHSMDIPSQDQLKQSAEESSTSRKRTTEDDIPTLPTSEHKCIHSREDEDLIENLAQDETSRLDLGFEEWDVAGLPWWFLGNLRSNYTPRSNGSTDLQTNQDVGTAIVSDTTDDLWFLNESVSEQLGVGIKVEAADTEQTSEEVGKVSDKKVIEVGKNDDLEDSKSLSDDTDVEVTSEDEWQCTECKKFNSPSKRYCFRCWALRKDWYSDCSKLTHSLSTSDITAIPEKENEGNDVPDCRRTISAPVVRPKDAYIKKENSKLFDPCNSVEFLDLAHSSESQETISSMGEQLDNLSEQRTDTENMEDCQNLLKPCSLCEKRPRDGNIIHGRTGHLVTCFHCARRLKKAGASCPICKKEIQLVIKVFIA
Target sequence (Q00987 whole entry, looked up): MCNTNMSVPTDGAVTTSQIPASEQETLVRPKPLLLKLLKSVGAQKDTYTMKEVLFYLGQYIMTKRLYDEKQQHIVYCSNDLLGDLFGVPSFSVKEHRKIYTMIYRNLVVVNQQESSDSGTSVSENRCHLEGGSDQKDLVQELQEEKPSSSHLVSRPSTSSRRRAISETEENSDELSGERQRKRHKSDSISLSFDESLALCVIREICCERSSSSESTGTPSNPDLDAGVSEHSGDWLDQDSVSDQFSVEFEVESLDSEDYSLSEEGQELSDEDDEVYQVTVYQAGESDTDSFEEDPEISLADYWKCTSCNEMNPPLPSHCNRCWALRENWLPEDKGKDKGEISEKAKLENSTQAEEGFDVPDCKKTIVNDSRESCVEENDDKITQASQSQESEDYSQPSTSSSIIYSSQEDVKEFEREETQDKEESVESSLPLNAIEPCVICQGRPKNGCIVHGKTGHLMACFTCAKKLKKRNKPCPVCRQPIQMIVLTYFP
PAX8 inh HTS: lowers PAX8-driven luciferase in RMG-I cells. 1.2% of 360,000 active. inhibition, % at 12.6 µM. RMG-I TPO-luciferase reporter, SteadyGlo, 24 h;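 active means mean replicate inhibition at least 60% with every replicate also reaching 60%; inconclusive means only one of the two criteria is met; inactive means mean below 60% and not all replicates reaching 60%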;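 further: luciferase light reporting Pax8 driven TPO promoter activity; plate controls were median of neutral control wells for no effect and mitoxantrone controls for full effect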
Beta apoptosis: blocks beta cell apoptosis; protection from apoptosis, % (concentration not given with the values); AID 435005; INS-1E cytokine-induced death, ATP luminescence, 48 h; percent of positive-control rescue, neutral wells zero; 0.8% of 300,000 active;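 active means Every replicate reaches about 75%, or at least half do and their mean reaches it too, limit read from the data; inconclusive means At least half of replicates reach the limit but their mean does not; inactive means Under half of replicates reach the limit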;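 further: 0% = cytokine-treated negative control wells and 100% = positive control rescue; higher means more ATP so stronger rescue from cytokine killing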
Shn3 3UTR inh: Schnurri-3 reporter inhibition in Clone20 osteoblasts; Clone20 osteoblast Shn3 3'UTR firefly luciferase, 24 h; inhibition, % at 12.5 µM; 0.52% of 360,000 active; AID 588674;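 active means mean inhibition of at least 75% with every replicate also reaching 75%; inconclusive means mean inhibition at least 75% but some replicate below; inactive means mean inhibition below 75%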;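 further: 0% = median of neutral control wells and 100% = pilot-screen positive control compound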
Gli-Sufu antag: Gli-Sufu pathway antagonism. Sufu-KO-LIGHT fibroblasts, Gli luciferase reporter luminescence. inhibition, % at 5 µM. 0.74% of 340,000 active;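 active means inhibition above about 55%, limit read from the data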;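 further: 0% = DMSO-treated cells and 100% = wells with medium but no cells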
CSC inhib: blocks cancer stem cells; cancer stem cell-like cells viability, luminescence; AID 2717; 1.1% of 300,000 active; inhibition, % at 7.5 µM; in the data active means inhibition above about 75%; inconclusive means no clear call, values can overlap the other calls; tested in HMLE shEcad cells
Mdm2 MdmX conf: human Mdm2/MdmX binding inhibition, confirmed | 55% of 10,000 active | inhibition, % at 8 µM | shares compounds with Mdm2-MdmX inh | luminescent assay; in the data active means inhibition above about 40%
FLuc counter: inhibits full-length luciferase, flagging false Mdm2/MdmX hits; SaOS-2 full-length luciferase counterscreen, luminescence; shares compounds with Mdm2-MdmX inh; inhibition, % at 8 µM; 77% of 6,200 active;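 active means mean inhibition at 8 µM reaching about 37%, which flags the compound as non-specific, limit read from the data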;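 further: p53-null SaOS-2 cells with luciferase driven by a doxycycline-inducible promoter; compound on cells about two nights before reading with doxycycline added after day one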
* hit, by the source's call; ? = inconclusive; . = no result given.

SMILES	Mdm2-MdmX inh	PAX8 inh HTS	Beta apoptosis	Shn3 3UTR inh	Gli-Sufu antag	CSC inhib	Mdm2 MdmX conf	FLuc counter
O=C(CN1C(=O)/C(=C\c2ccc(F)cc2)Oc2ccccc21)N1CCN(c2ccccn2)CC1	79*	29	-2	45	-1	5	32	79*
Fc1ccc2c(Cl)c(-c3nnc(-c4cccs4)o3)sc2c1	84*	-217	-6	-58	-73	-11	-138	.
COc1cccc(S(=O)(=O)N[C@H]2CC[C@@H](CCNC(=O)Nc3cc(F)ccc3F)O[C@@H]2CO)c1	.	11	.	.	.	.	.	.
O=C(/C=C/c1ccc(F)cc1)c1cc(Br)ccc1O	-18	-50	2	-57	-12	?	.	.
Cc1ccc(O)c(NC(=S)NC(=O)c2ccc(-c3ccc(Cl)cc3)o2)c1	51*	.	?	17	-2	-2	28	.
O=C(CNC(=O)c1cccc(S(=O)(=O)N2CCc3ccccc32)c1)Nc1ccc(F)c(F)c1F	81*	25	.	4	-3	.	84*	62*
O=C(Nc1ccccc1N1CCOCC1)c1cc(-c2ccncc2)nc2ccccc12	55*	26	3	14	-2	8	38	82*
Cc1ccc(N(C(=O)Cc2c[nH]c3ccccc23)C(C(=O)NC2CCCCC2)c2ccco2)cc1 (stereo not given)	55*	.	-14	0	6	-5	40*	86*
O=C(Nc1ccc(Cl)c(Cl)c1)N[C@@H]1CC[C@@H](CCn2cc(C3CC3)nn2)O[C@@H]1CO	.	-4	.	.	.	.	.	.
O=C(C[C@@H]1C=C[C@H](NC(=O)Nc2cccc(F)c2)[C@@H](CO)O1)NCC1CCCCC1	.	11	.	.	.	.	.	.
C#CCOCCOCCOCCNc1nc(N2CCOCC2)nc(N2CCN(C(=O)CCCCCCCCCCNC(=O)[C@H]([C@@H](C)CC)n3cc(CCCCN=C(N)N)nn3)CC2)n1	20	14	-6	6	-4	22	.	.
CCN(CC)CCNc1ncnc2c1sc1nc(N3CCCC3)c3c(c12)CC(C)(C)OC3	59*	14	3	-44	0	20	32	.
C=CCC[C@@H](Cc1ccc(F)cc1)C(=O)OC[C@@H](NC(=O)[C@@H](CC=C)CC(=O)N[C@@H](CO)Cc1ccccc1)C(C)(C)C	33	33	2	7	23	-4	.	.
COc1ccccc1-c1c(C#N)c(N)nc2c1CCc1ccccc1-2	70*	24	.	1	24	.	70*	53*
Cn1cccc1/C=C1\SC(=Nc2ccc(O)cc2)NC1=O	68*	16	18	-73	37	61	62*	160*
CC=Cc1ccc2n(c1=O)C[C@H]1[C@H](CO)[C@@H](C(=O)NC3CCC3)[C@@H]2N1Cc1ccccc1 (mixture of isomers)	.	-3	.	.	.	.	.	.
CC(C)NC(=O)N1Cc2cc(C(=O)NC3CCCCC3)nc(-c3cccc(-c4cccnc4)c3)c2[C@H]1CCO	.	33	.	.	.	.	.	.
C[C@@H]1CN([C@@H](C)CO)C(=O)c2cc(C3=CCCC3)cnc2O[C@@H]1CN(C)C(=O)C1CCOCC1	.	-15	.	.	.	.	.	.
COc1ccc(-n2ncc3c(NCc4ccc5c(c4)OCO5)ncnc32)cc1	59*	.	-4	-18	-48	-8	-31	.
CCn1c2ccccc2c2cc(Nc3cc(C)nc4ncnn34)ccc21	83*	96*	45	14	62*	51	72*	109*
CCC1=Nc2cc(C(=O)NCC3CCCO3)ccc2Sc2ccc(Cl)cc21 (stereo not given)	65*	43	16	13	-4	58	55*	45*
CN(C)CC(=O)N1[C@H](CO)[C@H](c2ccccc2-c2cccc(C(=O)N(C)C)c2)[C@@H]1C#N	.	-4	.	.	.	.	.	.
C=CCC[C@H](Cc1ccc(F)cc1)C(=O)OC[C@@H](Cc1c[nH]c2ccccc12)NC(=O)[C@H](CC=C)CC(=O)NCCO	6	28	-6	13	-12	6	.	.
Cn1c(=O)c(C(=O)Nc2ccccc2S(N)(=O)=O)c(O)c2ccccc21	-16	-27	4	-29	-19	-6	.	.
COc1cccc(/C=N/Nc2cc(N3CCOCC3)ncn2)c1O	73*	33	88*	75	1	66	61*	63*
SMILES	Mdm2-MdmX inh	PAX8 inh HTS	Beta apoptosis	Shn3 3UTR inh	Gli-Sufu antag	CSC inhib	Mdm2 MdmX conf	FLuc counter
CC(=O)OC[C@]12CC[C@H]3[C@@](C)(CC[C@H]4C(C)(C)CCC[C@]34C)[C@@H]1C[C@H](C1=CC(=O)O[C@H]1OC(C)=O)O2	91*	.	10	.	.	107*	23	.
CC(C)CC#Cc1ccc2c(c1)O[C@H](CN(C)Cc1ccccn1)[C@H](C)CN([C@@H](C)CO)S2(=O)=O	.	57	.	.	.	.	.	.
COc1ccc(-n2nnnc2SCC(=O)Nc2cc(OC)c([N+](=O)[O-])cc2C)cc1	52*	22	25	28	15	1	7	.
Cc1noc(C)c1S(=O)(=O)N(C)C[C@@H]1OCCCC[C@@H](C)Oc2ccc(NS(=O)(=O)c3ccc(F)cc3)cc2C(=O)N([C@H](C)CO)C[C@@H]1C	.	-25	.	.	.	.	.	.
Cn1cc(/C=C(\C#N)C(=O)Nc2cccc([N+](=O)[O-])c2)c2ccccc21	66*	-14	27	21	-1	3	20	.
CN(C[C@H]1N[C@@H](CO)[C@H]1c1ccc(-c2cccnc2)cc1)C(=O)CC1CC1	.	-6	.	.	.	.	.	.
C[C@@H]1CN([C@H](C)CO)C(=O)Cc2cc(NC(=O)Nc3ccc(F)cc3)ccc2O[C@H]1CN(C)S(=O)(=O)c1ccc(Cl)cc1	.	7	.	.	.	.	.	.
OC(c1ccccc1)(c1ccccc1)C1CCN(CCCOc2ccc(-c3ccc(F)cc3F)cc2)CC1	.	59	.	.	.	.	.	.
COc1ccc2c(c1)c1nc3ccccc3nc1n2CC(=O)OC(C)C	58*	.	20	-12	16	-9	16	.
Cc1ccc(C(=O)N/N=C/c2ccc(-c3cccc(C(F)(F)F)c3)o2)cn1	58*	25	16	15	-4	44	53*	50*
Cc1c(-c2ccc(/C=N/NC(=O)C(=O)Nc3ccccc3F)o2)cccc1[N+](=O)[O-]	56*	-9	-2	.	1	-9	-1	.
Cc1nn(Cc2c(Cl)cccc2Cl)c(Cl)c1/C=C/C(=O)OCC(=O)NCC(F)(F)F	79*	.	-5	64	25	7	25	.
Cc1ccc2[nH]c(C(=O)N/N=C/c3ccccc3C(=O)O)c(-c3ccccc3)c2c1	20	22	.	-4	1	.	.	.
COc1ccc(S(=O)(=O)Nc2ccc3c(c2)C(=O)N([C@H](C)CO)C[C@@H](C)[C@H](CN(C)C(=O)NC2CCCCC2)OCCCC[C@@H](C)O3)cc1	.	14	.	.	.	.	.	.
